From PubChem BioAssay (NCI) come the findings set out here.

This is part of a sample that, as a whole, favours compounds with a hit. Of some 83,000 tested, about 20% had one in any assay.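 Cells were grown in 96-well plates and exposed to the test compound at a single concentration for 48 hours; results are reported as percent growth, with values below 10 considered active.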 A number with no mark means an inactive call. Activity calls are given as the source filed them.

The subject of this experiment is NCI-H522 lung. In words: NCI-60 one-dose screen, 48 h (100 = growth as untreated, 0 = no growth, -100 = all killed). The conditions noted are these: 10 µM unless noted.
Turning to `CCCSc1nc(Nc2ccc(S(N)(=O)=O)cc2)c(C#N)c(-c2ccc(Cl)cc2)n1`, the growth was 16.6%.
In the case of `CCCCSc1nc(Nc2ccc(S(N)(=O)=O)cc2)c(C#N)c(-c2ccc(Cl)cc2)n1` it was 63.8%.
With `Cn1cc(-c2cc3nc(-c4cn(C)c5ncccc45)cc(N)n3n2)c2ccccc21`, the growth was -4.18% (active).
In the case of `Cc1ccc(C2=NN(c3nc(-c4cc5ccccc5oc4=O)cs3)C(c3ccc(C)cc3)C2)cc1` (configuration not stated) it was 100%; in that of `Cc1ccc2c(c1)nc(-c1ccccc1)n2CC(=O)N=Nc1c(O)[nH]c2ccc(Br)cc12`, -60.7% (active); in that of `O=C(Cn1nc(-c2ccccc2)ccc1=O)N/N=C/c1ccc(N2CCOCC2)cc1`, 89.4%.
For `O=C(NN1C(=O)/C(=C/C=C/c2ccc([N+](=O)[O-])o2)SC1=S)c1ccc(Cl)cc1` the value was -88.8% (active); for `CCCCSc1nc(Nc2ccc(S(N)(=O)=O)cc2)c(C#N)c(-c2cc(OC)c(OC)c(OC)c2)n1`, 63.2%; for `COc1cc2c3c(n(CCCN4CCC[C@@H]4CO)c(=O)c2cc1OC)-c1cc2c(cc1C3=O)OCO2`, -82.1% (active).
For `Cn1cc(-c2cc(N)n3nc(-c4cn(C)c5ncc(Br)cc45)cc3n2)c2cc(Br)cnc21` the value was 51.2%; for `Cn1cc(-c2cc(N)n3nc(-c4c[nH]c5ccccc45)cc3n2)c2cccnc21`, 31.3%.
Turning to `CN(C)c1nc(NCCNS(=O)(=O)c2ccc(C3=Nc4c(N)nc(N)nc4NC(c4ccccc4)C3)cc2)nc(Nc2ccc(F)cc2)n1` (configuration not stated), the growth is 43.1%.
